# Experimental data published in ChEMBL document CHEMBL1961873, “Compounds: GSK PKIS; Assays: Nanosyn kinase panel” (2012).
# Key:
# [1] = target: Mitogen-activated protein kinase 3 (Homo sapiens) (UniProt P27361); details: at 1 µM;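 further: values are mean percent inhibition of MAPK3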
# [2] = target: SRSF protein kinase 3 (Homo sapiens) (UniProt Q9UPE1); details: at 0.1 µM
# [3] = target: SRSF protein kinase 3 (Homo sapiens) (UniProt Q9UPE1); details: at 1 µM
# [4] = target: Mitogen-activated protein kinase 14 (Homo sapiens) (UniProt Q16539); details: at 0.1 µM
# Chain of Mitogen-activated protein kinase 14 (Homo sapiens) (Q16539 whole entry): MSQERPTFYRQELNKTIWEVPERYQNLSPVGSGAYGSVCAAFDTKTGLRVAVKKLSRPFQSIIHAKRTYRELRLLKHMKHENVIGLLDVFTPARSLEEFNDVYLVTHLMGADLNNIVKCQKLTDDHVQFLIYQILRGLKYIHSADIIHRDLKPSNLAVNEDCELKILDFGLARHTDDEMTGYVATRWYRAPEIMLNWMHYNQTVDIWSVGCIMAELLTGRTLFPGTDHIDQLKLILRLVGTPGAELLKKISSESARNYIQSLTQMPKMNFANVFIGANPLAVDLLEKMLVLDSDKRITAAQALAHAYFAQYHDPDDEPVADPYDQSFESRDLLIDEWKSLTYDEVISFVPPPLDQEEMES
# [5] = target: Mitogen-activated protein kinase 14 (Homo sapiens) (UniProt Q16539); details: at 1 µM
# [6] = target: Mitogen-activated protein kinase 11 (Homo sapiens) (UniProt Q15759); details: at 0.1 µM
# Chain of Mitogen-activated protein kinase 11 (Homo sapiens) (Q15759 whole entry): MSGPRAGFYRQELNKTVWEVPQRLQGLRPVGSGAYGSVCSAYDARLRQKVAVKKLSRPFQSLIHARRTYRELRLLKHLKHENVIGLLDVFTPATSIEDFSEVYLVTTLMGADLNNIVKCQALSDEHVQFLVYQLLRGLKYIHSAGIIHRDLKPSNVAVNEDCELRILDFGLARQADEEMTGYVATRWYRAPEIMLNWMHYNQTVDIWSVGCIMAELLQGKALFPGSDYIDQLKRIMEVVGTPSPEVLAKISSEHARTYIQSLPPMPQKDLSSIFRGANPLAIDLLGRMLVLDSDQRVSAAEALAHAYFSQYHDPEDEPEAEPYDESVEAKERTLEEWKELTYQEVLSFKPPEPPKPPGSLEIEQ
# [7] = target: Mitogen-activated protein kinase 11 (Homo sapiens) (UniProt Q15759); details: at 1 µM
# [8] = target: T1, Mitogen-activated protein kinase 13 (Homo sapiens) (UniProt O15264); details: at 0.1 µM
# T1 sequence (whole entry): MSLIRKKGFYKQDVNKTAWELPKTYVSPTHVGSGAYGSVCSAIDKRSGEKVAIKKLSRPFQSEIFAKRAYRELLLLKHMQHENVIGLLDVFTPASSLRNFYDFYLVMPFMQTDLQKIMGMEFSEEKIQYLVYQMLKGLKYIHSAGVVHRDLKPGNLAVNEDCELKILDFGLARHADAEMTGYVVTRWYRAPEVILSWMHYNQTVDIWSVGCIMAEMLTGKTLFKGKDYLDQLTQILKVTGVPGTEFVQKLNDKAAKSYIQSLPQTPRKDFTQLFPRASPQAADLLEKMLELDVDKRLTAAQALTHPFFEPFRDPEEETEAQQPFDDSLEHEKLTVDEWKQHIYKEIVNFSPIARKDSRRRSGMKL
# [9] = target: T1, Mitogen-activated protein kinase 13 (Homo sapiens); details: at 1 µM
# [10] = target: T2, Mitogen-activated protein kinase 12 (Homo sapiens) (UniProt P53778); details: at 0.1 µM
# T2 sequence (whole entry): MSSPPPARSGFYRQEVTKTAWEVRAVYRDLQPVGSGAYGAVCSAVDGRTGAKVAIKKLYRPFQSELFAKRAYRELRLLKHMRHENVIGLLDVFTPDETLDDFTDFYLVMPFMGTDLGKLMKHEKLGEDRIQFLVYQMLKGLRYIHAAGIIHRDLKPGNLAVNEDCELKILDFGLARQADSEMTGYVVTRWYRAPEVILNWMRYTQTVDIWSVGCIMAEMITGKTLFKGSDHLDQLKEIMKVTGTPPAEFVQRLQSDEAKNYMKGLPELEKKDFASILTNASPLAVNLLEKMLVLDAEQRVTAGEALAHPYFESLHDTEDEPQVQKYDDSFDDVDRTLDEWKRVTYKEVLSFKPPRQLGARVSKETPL
# Chain of Mitogen-activated protein kinase 3 (Homo sapiens) (P27361 whole entry): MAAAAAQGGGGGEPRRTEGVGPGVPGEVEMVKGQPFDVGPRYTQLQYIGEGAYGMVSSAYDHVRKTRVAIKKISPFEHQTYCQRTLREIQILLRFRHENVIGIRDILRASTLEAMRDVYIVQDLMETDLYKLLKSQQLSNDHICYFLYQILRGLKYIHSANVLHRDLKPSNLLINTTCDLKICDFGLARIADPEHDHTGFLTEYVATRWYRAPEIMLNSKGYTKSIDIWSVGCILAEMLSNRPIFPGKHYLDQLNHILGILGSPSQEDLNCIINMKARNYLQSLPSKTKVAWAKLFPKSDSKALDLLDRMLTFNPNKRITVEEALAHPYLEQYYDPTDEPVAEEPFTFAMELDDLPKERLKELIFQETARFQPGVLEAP
# Chain of SRSF protein kinase 3 (Homo sapiens) (Q9UPE1 whole entry): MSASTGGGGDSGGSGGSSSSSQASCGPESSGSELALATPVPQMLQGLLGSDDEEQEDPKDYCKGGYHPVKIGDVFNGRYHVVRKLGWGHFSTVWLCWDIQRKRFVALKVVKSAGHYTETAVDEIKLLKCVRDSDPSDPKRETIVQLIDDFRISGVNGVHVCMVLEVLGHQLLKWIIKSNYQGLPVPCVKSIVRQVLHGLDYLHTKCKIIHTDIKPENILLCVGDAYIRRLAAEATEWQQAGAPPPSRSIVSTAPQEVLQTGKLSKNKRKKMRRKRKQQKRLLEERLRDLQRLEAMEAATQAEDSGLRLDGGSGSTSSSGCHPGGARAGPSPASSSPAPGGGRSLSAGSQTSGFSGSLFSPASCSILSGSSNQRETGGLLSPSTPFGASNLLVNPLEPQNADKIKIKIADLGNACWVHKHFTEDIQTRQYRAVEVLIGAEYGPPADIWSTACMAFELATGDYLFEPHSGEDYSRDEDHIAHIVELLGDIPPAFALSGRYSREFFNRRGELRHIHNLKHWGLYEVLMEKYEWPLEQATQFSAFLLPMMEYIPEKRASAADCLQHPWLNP
Structure (SMILES),inhibition [1],inhibition [2],inhibition [3],inhibition [4],inhibition [5],inhibition [6],inhibition [7],inhibition [8],inhibition [9],inhibition [10]
NC(=O)c1ccc(Oc2nccc(-c3c(-c4ccc(F)cc4)ncn3C3CCNCC3)n2)cc1,5.38%,1.1%,-0.11%,,,,,,,
CCc1ccc(Oc2nccc(-c3c(-c4ccc(F)cc4)ncn3C3CCNCC3)n2)cc1,8.24%,3.09%,0.07%,,,,,,,
N#Cc1ccc(Oc2nccc(-c3c(-c4ccc(F)cc4)ncn3C3CCNCC3)n2)cc1,6.42%,-1.55%,-0.03%,,,,,,,
Fc1ccc(-c2ncn(C3CCNCC3)c2-c2ccnc(Oc3ccc4c(c3)OCO4)n2)cc1,10.1%,1.72%,6.43%,,,,,,,
COc1cc2ncn(-c3cc(OCCc4ccccc4)c(C(N)=O)s3)c2cc1OC,0.82%,-1.68%,0.18%,4.09%,13.1%,3.65%,2.87%,4.25%,1.8%,-0.53%
CS(=O)(=O)CCNCc1ccc(-c2ccc3ncnc(Nc4ccc(OCc5ccccc5)c(Br)c4)c3c2)o1,4.46%,-5.29%,-0.77%,6.51%,5.46%,3.98%,5.45%,4.88%,3.53%,3.43%
CN(c1ccc(NC(=O)Nc2c(Cl)cccc2Cl)cc1)c1ccnc(Nc2cccc(CS(C)(=O)=O)c2)n1,4.66%,0.97%,2.4%,2.39%,3.34%,1.5%,4.6%,1.53%,1.46%,-0.44%
COc1ccc(-c2ccc3c(NC(=O)C4CC4)n[nH]c3n2)cc1,4.66%,-1.22%,1.44%,1.32%,5.28%,2.79%,8.84%,-0.41%,0.43%,1.27%
NC(=O)Cc1ccccc1Oc1nccc(-c2c(-c3ccc(F)cc3)ncn2C2CCNCC2)n1,2.24%,-0.6%,0.09%,,,,,,,
COC(=O)Nc1nc2ccc(Sc3ccc(NC(=O)Nc4cc(C(F)(F)F)ccc4F)cc3)cc2[nH]1,1.55%,0.07%,8.97%,5.88%,39.3%,3.62%,34.3%,1.98%,2.44%,0.78%
COc1cccc(/C=N/Nc2ncnc3c2cnn3-c2cccc(OC)c2)c1,2.47%,-1.31%,-0.75%,5.18%,5.34%,2.68%,2.6%,4%,4.61%,3.43%
NS(=O)(=O)c1ccc(Nc2cc(-c3ccc(O)c(F)c3)n[nH]2)cc1,-1.26%,-1.38%,0.03%,-1.03%,-2.41%,-1.5%,6.83%,-6.82%,-4.19%,-2.85%
c1ccc(-c2n[nH]cc2-c2ccnc(-c3ccc(OCCN4CCOCC4)cc3)c2)nc1,-2.62%,2.38%,0.78%,3.12%,28.9%,-0.65%,5.15%,5.65%,-0.43%,3.09%
Cc1nnc(-c2ccc(C)c(-c3ccc(C(=O)NCc4ccc(Cl)cc4)cc3)c2)o1,3.65%,-1.7%,-0.7%,9.97%,54.2%,6.73%,27.7%,1.96%,3.99%,1.42%
COc1ccc2ncn(-c3cc(O[C@H](C)c4ccccc4Cl)c(C(N)=O)s3)c2c1,3.04%,-3.56%,-0.27%,6.99%,6.3%,2.23%,4.3%,5.14%,4.31%,3.31%
O=C(Nc1n[nH]c2cc(-c3ccccc3)ccc12)C1CC1,4.97%,-0.47%,-0.2%,4.83%,11.2%,4.66%,6.34%,3.31%,5.86%,6.09%
CN(C)c1ccc2c(c1)/C(=C/Nc1ccc(S(N)(=O)=O)cc1)C(=O)N2,2.21%,-1.98%,-1.04%,1.18%,2.39%,1.4%,0.72%,6.36%,1.98%,2.6%
CN1CCN(CCCNc2nc3ccc(Oc4ccc(NC(=O)Nc5cc(C(F)(F)F)ccc5F)cc4)cc3[nH]2)CC1,0.83%,2.09%,4.1%,8.14%,51.8%,5.1%,22.1%,0.46%,1.31%,-0.38%

Structure (SMILES),inhibition [1],inhibition [2],inhibition [3],inhibition [4],inhibition [5],inhibition [6],inhibition [7],inhibition [8],inhibition [9],inhibition [10]
O=C(Nc1n[nH]c2nc(-c3ccco3)ccc12)C1CC1,1.35%,0.39%,4.26%,1.96%,5.5%,1.81%,1.59%,1.26%,1.37%,5.77%
Fc1ccc(-c2ncn(C3CCNCC3)c2-c2ccnc(Oc3ccc(F)c(F)c3)n2)cc1,6.51%,-3.83%,-1.43%,,,,,,,
C#Cc1cccc(Nc2ncnc3ccc(OCCCCNCCS(C)(=O)=O)cc23)c1,5.78%,-1.8%,-2.44%,3.36%,13.9%,4.69%,7.25%,6.43%,4.8%,1.66%
COc1ccc(C2=C(N3CCc4ccccc43)C(=O)NC2=O)cc1,5.25%,0.52%,1.43%,3.41%,12.2%,4.81%,8.67%,-0.17%,3.67%,12%
COc1cc(Nc2ncc(-c3ccccc3)o2)cc(OC)c1OC,1.29%,-0.22%,0.18%,-3.46%,-4.25%,1.4%,0.04%,-0.94%,-1.63%,-1.8%
CS(=O)(=O)CCNCc1cc(-c2cc3c(Nc4ccc(OCc5cccc(F)c5)c(Cl)c4)ncnc3s2)cs1,4.92%,0.81%,-0.39%,7.29%,8.32%,1.8%,3.36%,5.45%,6.67%,4.58%
CCN(CC)Cc1ccc(Nc2nccc(-c3cnn4ncccc34)n2)cc1,7.61%,-1.94%,-0.22%,6.95%,13.1%,3.23%,4.99%,4.71%,9.25%,3.65%
COc1cc(N2CCN(C(C)C)CC2)ccc1Nc1nc(Nc2ccc(F)cc2C(=O)NC[C@@H](O)CO)c2cc[nH]c2n1,5.1%,-4.86%,2.68%,2.09%,9.88%,4.89%,6.16%,-0.21%,4.89%,-2.16%
COc1cccc(-n2cnc3c(N/N=C/c4ccncc4)ncnc32)c1,2.27%,-0.93%,0.28%,2.63%,-0.98%,1.35%,0.89%,-0.64%,-2.04%,-1.4%
Fc1ccc(-c2ncn(C3CCNCC3)c2-c2ccnc(Oc3ccc(Oc4ccccc4)cc3)n2)cc1,5.57%,4.51%,-0.81%,,,,,,,
CCS(=O)(=O)c1ccc(OC)c(Nc2ncc(-c3ccccc3Cl)o2)c1,0.91%,0.64%,3.28%,7.68%,12.2%,2.55%,5.3%,1.24%,1.41%,5.31%
CCS(=O)(=O)c1ccc(OC)c(Nc2ncc(-c3cccc(-c4ccccc4F)c3)o2)c1,0.15%,0.74%,1.45%,5.17%,8.57%,0.03%,4.77%,3.85%,-0.94%,-2.59%
Fc1ccc(-c2ncn(CCCN3CCOCC3)c2-c2ccncc2)cc1,1.77%,-0.25%,-0.76%,7.39%,48%,3.21%,8.94%,0.12%,-0.39%,0.95%
C[C@@H](Oc1cc(-n2cnc3ccc(OCC4CCN(C)CC4)cc32)sc1C(N)=O)c1ccccc1Cl,7.74%,0.89%,0.11%,5.8%,6.58%,3.71%,5.93%,5.74%,6.23%,3.48%
COc1ccc2cc(-c3c(-c4ccncc4)nc(-c4ccc([S+](C)[O-])cc4C)n3C)ccc2c1 (stereo unspecified),0.97%,-0.41%,0.96%,8.81%,8.45%,-1.91%,9.09%,0.73%,-0.19%,-2.44%
C/C(Nc1ccc(S(N)(=O)=O)cc1)=C1/C(=O)Nc2ccccc21,0.88%,-1.51%,-1.15%,2.61%,3.43%,1.67%,7.87%,-0.85%,-1.14%,-1.08%
COc1cc2ncn(-c3cc(OCc4ccccc4C(F)(F)F)c(C(C)=O)s3)c2cc1OC,3.87%,-2.61%,1.07%,4.86%,3.85%,5.8%,4.79%,2.82%,2.04%,2.87%
C[C@@H](Oc1cc(-n2cnc3ccc(OC4CCN(C)CC4)cc32)sc1C(N)=O)c1ccccc1Cl,4.52%,-2.03%,-0.98%,9.29%,10.7%,2.89%,3.75%,4.78%,6.01%,4.13%
